# Source: publication PMC4336329 (PLoS ONE, 2015)
# Among all 310,000 compounds or so, about 14,000 (4.5%) showed an effect of 50% or more. The effect is printed as a negative number. Only a selection was taken, and strong results are over-represented in it overall.
# Biological target: human ether-à-go-go-related gene (hERG) potassium channel (human, UniProt Q12809)
# Assay: primary screen, population patch clamp on CHO cells stably expressing hERG; higher = less effect of the substance
# 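Further: peak tail current of the secondary pulse compared with the same well before compound.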
# Sequence of human ether-à-go-go-related gene (hERG) potassium channel (Q12809 whole entry, looked up): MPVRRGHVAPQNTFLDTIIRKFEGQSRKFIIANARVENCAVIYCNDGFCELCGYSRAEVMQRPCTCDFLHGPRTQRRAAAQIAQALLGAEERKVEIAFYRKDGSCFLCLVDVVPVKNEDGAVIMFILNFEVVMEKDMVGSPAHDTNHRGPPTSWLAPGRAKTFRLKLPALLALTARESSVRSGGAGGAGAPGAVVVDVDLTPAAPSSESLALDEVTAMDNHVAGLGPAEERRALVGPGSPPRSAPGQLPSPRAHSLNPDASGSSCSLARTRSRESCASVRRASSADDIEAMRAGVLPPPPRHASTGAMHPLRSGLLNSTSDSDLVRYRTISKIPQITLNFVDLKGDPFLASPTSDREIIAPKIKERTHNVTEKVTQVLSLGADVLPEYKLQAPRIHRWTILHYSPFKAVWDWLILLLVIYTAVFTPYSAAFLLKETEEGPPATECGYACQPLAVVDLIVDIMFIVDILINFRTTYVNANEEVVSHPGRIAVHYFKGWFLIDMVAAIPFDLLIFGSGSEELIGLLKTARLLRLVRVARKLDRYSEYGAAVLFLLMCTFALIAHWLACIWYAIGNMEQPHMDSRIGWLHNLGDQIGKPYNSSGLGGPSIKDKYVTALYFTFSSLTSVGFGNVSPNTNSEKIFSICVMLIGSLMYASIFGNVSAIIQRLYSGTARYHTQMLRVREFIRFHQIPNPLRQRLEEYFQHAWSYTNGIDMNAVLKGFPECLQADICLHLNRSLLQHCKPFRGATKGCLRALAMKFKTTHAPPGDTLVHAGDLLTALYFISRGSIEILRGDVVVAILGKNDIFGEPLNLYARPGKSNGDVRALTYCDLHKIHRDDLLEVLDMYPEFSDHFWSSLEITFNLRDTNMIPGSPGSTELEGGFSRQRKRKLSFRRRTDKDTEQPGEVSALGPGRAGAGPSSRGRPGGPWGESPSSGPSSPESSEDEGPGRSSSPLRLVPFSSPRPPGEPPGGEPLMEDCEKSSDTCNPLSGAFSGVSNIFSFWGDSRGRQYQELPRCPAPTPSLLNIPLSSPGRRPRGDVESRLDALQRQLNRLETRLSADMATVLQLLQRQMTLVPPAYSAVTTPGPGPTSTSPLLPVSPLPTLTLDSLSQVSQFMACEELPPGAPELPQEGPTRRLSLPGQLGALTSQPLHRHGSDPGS
row,Compound,"hERG current change (%, negative = inhibition) at 10uM [%]"
1,Cc1cc(C)nc(/N=C(\N)Nc2ccc(C)c([N+](=O)[O-])c2)n1,-5.32
2,CC1Cc2ccccc2N1S(=O)(=O)c1cccc(C(=O)NCc2ccncc2)c1 (stereo not shown),-34.9
3,CCOP(=O)(c1ccccc1)c1nc(-c2ccccc2C)oc1N1CCCCC1 (stereo not shown),0.633
4,FC(F)(F)c1cnc(N2CCN(C(=S)NCc3ccccc3)CC2)c(Cl)c1,-11.3
5,CN(C)c1ccc(-n2cccc2/C=C/[N+](=O)[O-])cc1,20.2
6,CC(=O)NC(Cc1ccccc1C)C(=O)NC1CCN(C(=O)c2cccc(C)c2)CC1 (stereo not shown),34.5
7,CCNC(=O)COC(=O)C1CCC(=O)N(c2ccc(OC)cc2)C1c1ccc(OC)cc1 (stereo not shown),-32.2
8,CCOc1cc(/C=C/C(=O)c2ccc(OC)c(CN3CCOCC3)c2)cc(Br)c1O,-32.5
9,Cc1ccc(C)c(OCc2cc(C(=O)N3CCN(C(=O)c4ccco4)CC3)no2)c1,-10.7
10,Cc1ccc(S(=O)(=O)N[C@H](C(=O)N2CCC(C(=O)N[C@@H](CC(=O)O)C(=O)O)CC2)C(C)C)cc1,24.9
11,Cl.Fc1ccc(CCNCc2cccc(Cl)c2)cc1,-16.5
12,COc1ccc(CNCCc2ccc3c(c2)OCO3)c(OC)c1OC.O=C(O)C(=O)O,-29.9
13,COc1ccc(CCn2c(-c3ccc(OC)cc3)nc3c(c(=O)c4ccccc4n3C)c2=O)cc1,11.4
14,CCN1CCN(CC(=O)Nc2ccc(OC(F)(F)F)cc2)CC1.Cl,-69.1
15,Cc1ccccc1-n1ncc2c1CC(C)(C)CC2NC(=O)CCN1Cc2ccccc2C1=O (stereo not shown),-3.54
16,CCSc1nn2c(=O)c3ccccc3nc2s1,-13.2
17,COc1ccc(N(C(=O)CNC(=O)c2ccco2)C(C(=O)NC2CCCC2)c2ccncc2)cc1 (stereo not shown),13.1
18,CCNC(=O)/C=C/c1ccccc1[N+](=O)[O-],8.82
19,Cl.Clc1ccc(OCc2nnc(SCCN3CCCCC3)n2Cc2ccco2)cc1,-75.9
20,CCC(=O)Nc1ccc2c(c1)nc(CN1CCN(C(C)=O)CC1)n2C,-0.94
21,Cn1cc(CN2CCN(CCO)CC2)c(-c2ccc(Oc3ccccc3)cc2)n1,-32.3
22,Cc1ccc(C(O)CN2C3=NCCCN3c3ccccc32)cc1.Cl (stereo not shown),-67.4

row,Compound,"hERG current change (%, negative = inhibition) at 10uM [%]"
1,CN1CCN(CCCNCc2cn(CCC#N)c3ccccc23)CC1.O=C(O)C(=O)O,9.43
2,COC(=O)C(Cc1ccccc1)NC(=O)CCc1c[nH]c2ccccc12 (stereo not shown),-8.09
3,O=C(Nc1nnc(Cc2ccccc2F)s1)c1ccccc1Cl,12.6
4,O=C(C[n+]1ccccc1)Nc1nc2ccccc2s1.[Cl-],0.223
5,O=C(Nc1ccccc1C(=O)O)c1cc(S(=O)(=O)N2CCOCC2)cs1,-66.4
6,COc1ccc(NC(=O)CCC(=O)N(Cc2ccc(OC)c(OC)c2)c2nccs2)cc1,13.5
7,Cc1ccccc1N1C(=O)/C(=C/c2ccco2)C(=O)NC1=S,16.5
8,CC(=O)c1cccc(NC(=O)CSc2nc(=O)n(CCCN3CCOCC3)c3c2CCC3)c1,-29.1
9,CCCn1c2ccccc2c2cnn(CC(=O)N(CC)CC)c(=O)c21,-2.37
10,N#C/C(=C\c1cccc([N+](=O)[O-])c1)C(=O)NCc1cccnc1,-50.8
11,O=C(N/N=C/c1cccnc1)c1ccc(Cn2cc([N+](=O)[O-])cn2)o1,-8.7
12,CCN(CC)S(=O)(=O)c1ccc2c(c1)N(CC(=O)N(CCc1ccncc1)C(C)C)C(=O)CO2,-53.3
13,CC1CCN(S(=O)(=O)c2c[nH]c(=O)[nH]c2=O)CC1,6.09
14,CCCCNC(=O)c1ccccc1Cl,21.5
15,CC1CCC(NC(=O)CCCn2sc3ccccc3c2=O)CC1 (stereo not shown),15.4
16,CCn1c(SC)nnc1-c1nnc(SC)n1CC,-7.09
17,CCc1ccc(CC2(O)CC(C)N(C)CC2C)cc1 (stereo not shown),-29.7
18,COc1ccc(C(=O)CC(=O)C(=O)Nc2ccc(Cl)cc2)cc1,7.74
19,CCOC(=O)CN1C(=O)CSc2ccccc21,0.699
20,CC[C@H]1OC(=O)[C@H](C)[C@@H](O[C@H]2C[C@@](C)(OC)[C@@H](O)[C@H](C)O2)[C@H](C)[C@@H](O[C@@H]2O[C@H](C)C[C@H](N(C)C)[C@H]2O)[C@](C)(O)C[C@@H](C)CN(C)[C@H](C)[C@@H](O)[C@]1(C)O,1.55
21,Nc1ccc2c(c1)ncn2CCCn1cnc2cc(N)ccc21,-14.7
22,CCOC(=O)N1CCN(S(=O)(=O)Cc2ccccc2)CC1,15.5

row,Compound,"hERG current change (%, negative = inhibition) at 10uM [%]"
1,O=C(Nc1ccccc1)c1nccn1Cc1ccc(F)cc1,-10.9
2,Cn1c(Cc2ccccc2)nnc1SCC(=O)N1CCN(c2ccccc2)CC1,-14.5
3,CSCCC(NC(=O)c1ccc(Cl)cc1Cl)C(=O)NCc1ccccn1 (stereo not shown),-8.59
4,Cc1nc2cc(C(F)(F)F)ccc2n1C1CCN(Cc2nnnn2Cc2ccc3c(c2)OCO3)CC1,-54.1
5,Cn1c(=O)cc(OCCCC(=O)Nc2cccnc2)c2ccccc21,0.169
6,O=C1c2ccccc2-c2c1cccc2C(=O)N1CCN(C(=O)c2ccco2)CC1,-71.1
7,COC(=O)c1ccccc1NC(=O)Cn1nc2n(C)c3ccccc3n2c(=O)c1=O,-3.54
8,CN(Cc1nc(-c2cnccn2)no1)Cc1n[nH]c2c1CCCCC2,-0.424
9,Cc1nn(Cc2ccccc2Cl)c(C)c1C(=O)N1CCN(c2ccccc2)CC1,-58.6
10,COc1cc(-c2noc(CCCC(=O)NCc3ccco3)n2)cc(OC)c1OC,-12.1
11,CCOC(=O)c1c(C)[nH]c(C)c1S(=O)(=O)N(C)CC(=O)Nc1ccccc1C,14.4
12,Fc1ccc(CNCCc2ccc3c(c2)OCO3)cc1,-3.52
13,CCCCC1=CC2=CC(=O)C(C)(OC(=O)CC)C(=O)C2=CN1CCOC (stereo not shown),-5.6
14,C=CCN1C(=O)C(O)(CC(=O)c2ccc(OC)cc2OC)c2cc(Br)ccc21 (stereo not shown),-3.68
15,Cn1c(CCNC(=O)c2ccccc2F)nnc1SCC(=O)Nc1ccccc1F,3.44
16,Cc1ccc(CN2CCN(Cc3cc4ccccc4o3)CC2CCO)cc1 (stereo not shown),-43.1
17,O=C(O)c1ccc(S(=O)(=O)c2ccc(Sc3ccc(C(=O)O)c(C(=O)O)c3)cc2)cc1,23.3
18,CCCc1ccc(OCC(=O)Nc2cc(S(=O)(=O)CC)ccc2O)cc1,-58.1
19,O=C(Cn1nnc(-c2ccccc2Cl)n1)N1CCN(S(=O)(=O)c2ccc(Cl)cc2)CC1,-18
20,CCN(Cc1ccccc1)C(=O)COC(=O)c1cc(=O)[nH]c2ccccc12,-4.27
21,COc1ccc(CN(CCN(C)C)c2ccccn2)cc1.O=C(O)/C=C\C(=O)O,-38.5
22,O=C(NCC1CCN(C(=O)c2ccc([N+](=O)[O-])cc2)CC1)c1ccc([N+](=O)[O-])cc1,-71.3

row,Compound,"hERG current change (%, negative = inhibition) at 10uM [%]"
1,CC(=O)Nc1ccc(-c2csc(NC(=O)C3CCN(S(=O)(=O)c4cccs4)CC3)n2)cc1,-2.9
2,CCOC(=O)N1CCC(Nc2c(NCCCN(CC)Cc3ccccc3)c(=O)c2=O)CC1,6.06
3,Br.O=C(CN1CCCCC1CO)c1ccc(OC(F)F)cc1 (stereo not shown),-68.2
4,O=[N+]([O-])c1ccc(C(O)CN2CCN(C/C=C/c3ccccc3)CC2)cc1 (stereo not shown),-76.9
5,CCOC(=O)N1CCN(C(=O)COc2ccc3oc4c(c3c2)CCCC4)CC1,-50.6
6,CCOC(=O)N1CCN(C(=O)CN(c2cccc(C(F)(F)F)c2)S(=O)(=O)c2ccccc2)CC1,-43.6
7,O=C1/C(=C\c2ccco2)SC(=S)N1Cc1ccccc1,10.8
8,COc1ccc(NC(=O)NC2CCCc3ccccc32)c(OC)c1 (stereo not shown),13.3
9,CC(NC1CCCCC1)C(=O)NN=C(c1ccccc1)c1ccccc1 (stereo not shown),-32.1
10,CC(=O)c1ccc(NC(=O)C(C)N2CCN(C/C=C/c3ccccc3)CC2)cc1 (stereo not shown),-71.4
11,CCCc1cc(=O)[nH]c(SCC(=O)c2c(N)n(C3CC3)c(=O)[nH]c2=O)n1,6.85
12,COc1ccc(CN2C(=O)c3cccnc3C2=O)cc1S(=O)(=O)N1CCCC(C)C1 (stereo not shown),-0.978
13,COC(=O)[C@@]1(Cc2ccc(OC)cc2)[C@H]2c3cc(C(=O)N(C)C)n(CCc4ccc(OC)c(Br)c4)c3C[C@H]2CN1C(=O)c1ccccc1,11.4
14,Cc1[nH]c2ccc(F)cc2c1CCN(Cc1ccncc1)C(=S)Nc1ccc(F)cc1,-38.4
15,CCCCn1c(=O)c(F)cn(Cc2ccc(OC)c([N+](=O)[O-])c2)c1=O,-25.2
16,CCCCC1=C([O-])C2N=CC=CC2=[N+](c2ccccn2)C1=O (stereo not shown),0.715
17,CC1CCC2(CC1)NC(=O)N(Cc1cccc(C(F)(F)F)c1)C2=O (stereo not shown),12.9
18,Cc1ccc(Cn2cc(C(=O)c3ccc(F)cc3)c(=O)c3cc4c(cc32)OCCO4)cc1,-57.1
19,N#Cc1ccc(NC(=O)CCc2ccc(S(=O)(=O)N3CCOCC3)cc2)cc1,-51.5
20,Cc1ccc(Cl)c(OCC(=O)NCc2ccco2)c1,1.03
21,CCCCNC(=O)c1cc2ccccc2s1,10.8
22,Fc1ccc(-[n+]2nc(Nc3ccccc3)sc2-c2c(Cl)cccc2Cl)cc1.[Cl-],-64
